This is an account of results in PubChem BioAssay (EPA / NIEHS).

Active and inactive are the calls of the source. Rule for the calls: active = hit-call score of the fitted dose curve at least 0.9, where 1 is the maximum; inactive = score below 0.9.

Test [1] can be described thus: APR_HepG2_CellLoss_1hr: Apredica 1-hour HepG2 Assay for Cell Loss (AID 2282668).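 Note: curves fitted both ways against DMSO so gain or loss of cells counts.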 The conditions noted are these: high-content imaging. The method in brief: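 Cell number comes from high-content imaging of Hoechst-labelled nuclei in fixed HepG2 cells. Cells were exposed for 1 h to ten concentrations from 0.39 to 200 uM in 0.5% DMSO. Gain or loss was fitted against DMSO controls.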

A short description of test [2]: APR_HepG2_NuclearSize_1hr: Apredica 1-hour HepG2 Assay for Nuclear Size (AID 2282670). The following applies: high-content imaging, actives raise or lower the signal. The gist of the method:
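Nuclear size measured by high-content imaging of Hoechst 33342 nuclear stain after formaldehyde fixation; human HepG2 line exposed 1 hr to compounds at 0.39–200 uM in 0.5% DMSO, with bidirectional curve fitting relative to DMSO.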

The nature of test [3]: APR_HepG2_P-H2AX_1hr: Apredica 1-hour HepG2 Assay for H2AX Phosphorylation (AID 2282673). The conditions noted are these: high-content imaging, actives raise or lower the signal. The method in brief: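 Phospho-H2A.x immunofluorescence (1:200, FITC secondary) plus Hoechst nuclear stain, quantified by high-content imaging in HepG2 after 1 hr compound exposure. Ten concentrations, 0.39 to 200 uM, in duplicate with 0.5% DMSO; fit both directions against DMSO.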

The nature of test [4]: APR_HepG2_MitoMembPot_1hr: Apredica 1-hour HepG2 Assay for Mitochondrial Membrane Potential (AID 2282675). The conditions noted are these: imaging, actives raise or lower the signal. The gist of the method: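 Mitochondrial membrane potential read as MitoTracker Red CMXRos intensity by automated imaging of fixed HepG2 cells. Dye at 250 nM for 30 min pre-fixation; compounds 0.39 to 200 uM for 1 hour, duplicate wells, 0.5% DMSO.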

The nature of test [5]: APR_HepG2_CellCycleArrest_24hr: Apredica 24-hour HepG2 Assay for Cell Cycle Arrest (AID 2282905).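 Note: cell cycle arrest scored as ratio of 2N to 4N nuclear DNA content.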 The following applies: imaging, actives raise or lower the signal. The method in brief:
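Compounds (0.39 to 200 uM, final DMSO 0.5% v/v) are applied to HepG2 cells for 24 hours; cells are then fixed, permeabilized and nuclei labeled with Hoechst 33342. Automated imaging measures DNA content, and activity is fitted in both directions against DMSO.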

Test [6] is described as follows: APR_HepG2_MitoMass_1hr: Apredica 1-hour HepG2 Assay for Mitochondrial Mass (AID 2282674). The following applies: high-content imaging, actives raise or lower the signal. The method in brief: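 Mitochondrial mass is taken from MitoTracker Red CMXRos (250 nM, 30 min, pre-fixation) fluorescence imaged at 20x in HepG2 cells. Exposure lasted 1 hr across ten concentrations, 0.39 to 200 uM, 0.5% DMSO; DMSO baseline, bidirectional fitting.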

Consider `COc1c(Cl)ccc(Cl)c1C(=O)O`, for which the compound was called inactive in test [1], in test [2], in test [3], in test [4] and in test [5].

Consider `COC(=O)c1cccc(C)c1S(=O)(=O)NC(=O)Nc1nc(OCC(F)(F)F)nc(N(C)C)n1`, for which the call in test [1], in test [2], in test [3] and in test [4] was inactive.

For the compound `CC1(C)C(C=C(Cl)Cl)C1C(=O)OCc1cccc(Oc2ccccc2)c1` (stereo unspecified), the call in test [1], in test [2], in test [3] and in test [4] was inactive.

For `CCCCCOC(=O)COc1cc(N2C(=O)C3=C(CCCC3)C2=O)c(F)cc1Cl`, the compound was called inactive in test [1], in test [2], in test [3] and in test [4].

For `COC(=O)c1ccccc1C(=O)O`, the outcome in test [1], in test [2], in test [3], in test [6], in test [4] and in test [5] was inactive.

As for `CCCCCCC(C)OC(=O)COc1nc(F)c(Cl)c(N)c1Cl` (stereo unspecified), the AC50 in test [1] is 113 µM (active); in test [3], 100 µM (active). Also, the compound was classed as inactive in test [2] and in test [4].

Take `CCOC(=O)[C@H](C)Oc1ccc(Oc2nc3ccc(Cl)cc3o2)cc1`: the compound was classed as inactive in test [1], in test [2], in test [3] and in test [4].
